Source: PubChem
mHTT CaM bind = disrupts binding of mutant huntingtin to calmodulin; AlphaScreen His-mHTT/GST-CaM binding, luminescence; 190,000 compounds, 3.6% hits; inhibition, % at 15 µM; AID 1671202; P42858;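 further: 0% = both proteins with DMSO and 100% = one protein alone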
Target sequence (P42858 whole entry, looked up, stated change not applied): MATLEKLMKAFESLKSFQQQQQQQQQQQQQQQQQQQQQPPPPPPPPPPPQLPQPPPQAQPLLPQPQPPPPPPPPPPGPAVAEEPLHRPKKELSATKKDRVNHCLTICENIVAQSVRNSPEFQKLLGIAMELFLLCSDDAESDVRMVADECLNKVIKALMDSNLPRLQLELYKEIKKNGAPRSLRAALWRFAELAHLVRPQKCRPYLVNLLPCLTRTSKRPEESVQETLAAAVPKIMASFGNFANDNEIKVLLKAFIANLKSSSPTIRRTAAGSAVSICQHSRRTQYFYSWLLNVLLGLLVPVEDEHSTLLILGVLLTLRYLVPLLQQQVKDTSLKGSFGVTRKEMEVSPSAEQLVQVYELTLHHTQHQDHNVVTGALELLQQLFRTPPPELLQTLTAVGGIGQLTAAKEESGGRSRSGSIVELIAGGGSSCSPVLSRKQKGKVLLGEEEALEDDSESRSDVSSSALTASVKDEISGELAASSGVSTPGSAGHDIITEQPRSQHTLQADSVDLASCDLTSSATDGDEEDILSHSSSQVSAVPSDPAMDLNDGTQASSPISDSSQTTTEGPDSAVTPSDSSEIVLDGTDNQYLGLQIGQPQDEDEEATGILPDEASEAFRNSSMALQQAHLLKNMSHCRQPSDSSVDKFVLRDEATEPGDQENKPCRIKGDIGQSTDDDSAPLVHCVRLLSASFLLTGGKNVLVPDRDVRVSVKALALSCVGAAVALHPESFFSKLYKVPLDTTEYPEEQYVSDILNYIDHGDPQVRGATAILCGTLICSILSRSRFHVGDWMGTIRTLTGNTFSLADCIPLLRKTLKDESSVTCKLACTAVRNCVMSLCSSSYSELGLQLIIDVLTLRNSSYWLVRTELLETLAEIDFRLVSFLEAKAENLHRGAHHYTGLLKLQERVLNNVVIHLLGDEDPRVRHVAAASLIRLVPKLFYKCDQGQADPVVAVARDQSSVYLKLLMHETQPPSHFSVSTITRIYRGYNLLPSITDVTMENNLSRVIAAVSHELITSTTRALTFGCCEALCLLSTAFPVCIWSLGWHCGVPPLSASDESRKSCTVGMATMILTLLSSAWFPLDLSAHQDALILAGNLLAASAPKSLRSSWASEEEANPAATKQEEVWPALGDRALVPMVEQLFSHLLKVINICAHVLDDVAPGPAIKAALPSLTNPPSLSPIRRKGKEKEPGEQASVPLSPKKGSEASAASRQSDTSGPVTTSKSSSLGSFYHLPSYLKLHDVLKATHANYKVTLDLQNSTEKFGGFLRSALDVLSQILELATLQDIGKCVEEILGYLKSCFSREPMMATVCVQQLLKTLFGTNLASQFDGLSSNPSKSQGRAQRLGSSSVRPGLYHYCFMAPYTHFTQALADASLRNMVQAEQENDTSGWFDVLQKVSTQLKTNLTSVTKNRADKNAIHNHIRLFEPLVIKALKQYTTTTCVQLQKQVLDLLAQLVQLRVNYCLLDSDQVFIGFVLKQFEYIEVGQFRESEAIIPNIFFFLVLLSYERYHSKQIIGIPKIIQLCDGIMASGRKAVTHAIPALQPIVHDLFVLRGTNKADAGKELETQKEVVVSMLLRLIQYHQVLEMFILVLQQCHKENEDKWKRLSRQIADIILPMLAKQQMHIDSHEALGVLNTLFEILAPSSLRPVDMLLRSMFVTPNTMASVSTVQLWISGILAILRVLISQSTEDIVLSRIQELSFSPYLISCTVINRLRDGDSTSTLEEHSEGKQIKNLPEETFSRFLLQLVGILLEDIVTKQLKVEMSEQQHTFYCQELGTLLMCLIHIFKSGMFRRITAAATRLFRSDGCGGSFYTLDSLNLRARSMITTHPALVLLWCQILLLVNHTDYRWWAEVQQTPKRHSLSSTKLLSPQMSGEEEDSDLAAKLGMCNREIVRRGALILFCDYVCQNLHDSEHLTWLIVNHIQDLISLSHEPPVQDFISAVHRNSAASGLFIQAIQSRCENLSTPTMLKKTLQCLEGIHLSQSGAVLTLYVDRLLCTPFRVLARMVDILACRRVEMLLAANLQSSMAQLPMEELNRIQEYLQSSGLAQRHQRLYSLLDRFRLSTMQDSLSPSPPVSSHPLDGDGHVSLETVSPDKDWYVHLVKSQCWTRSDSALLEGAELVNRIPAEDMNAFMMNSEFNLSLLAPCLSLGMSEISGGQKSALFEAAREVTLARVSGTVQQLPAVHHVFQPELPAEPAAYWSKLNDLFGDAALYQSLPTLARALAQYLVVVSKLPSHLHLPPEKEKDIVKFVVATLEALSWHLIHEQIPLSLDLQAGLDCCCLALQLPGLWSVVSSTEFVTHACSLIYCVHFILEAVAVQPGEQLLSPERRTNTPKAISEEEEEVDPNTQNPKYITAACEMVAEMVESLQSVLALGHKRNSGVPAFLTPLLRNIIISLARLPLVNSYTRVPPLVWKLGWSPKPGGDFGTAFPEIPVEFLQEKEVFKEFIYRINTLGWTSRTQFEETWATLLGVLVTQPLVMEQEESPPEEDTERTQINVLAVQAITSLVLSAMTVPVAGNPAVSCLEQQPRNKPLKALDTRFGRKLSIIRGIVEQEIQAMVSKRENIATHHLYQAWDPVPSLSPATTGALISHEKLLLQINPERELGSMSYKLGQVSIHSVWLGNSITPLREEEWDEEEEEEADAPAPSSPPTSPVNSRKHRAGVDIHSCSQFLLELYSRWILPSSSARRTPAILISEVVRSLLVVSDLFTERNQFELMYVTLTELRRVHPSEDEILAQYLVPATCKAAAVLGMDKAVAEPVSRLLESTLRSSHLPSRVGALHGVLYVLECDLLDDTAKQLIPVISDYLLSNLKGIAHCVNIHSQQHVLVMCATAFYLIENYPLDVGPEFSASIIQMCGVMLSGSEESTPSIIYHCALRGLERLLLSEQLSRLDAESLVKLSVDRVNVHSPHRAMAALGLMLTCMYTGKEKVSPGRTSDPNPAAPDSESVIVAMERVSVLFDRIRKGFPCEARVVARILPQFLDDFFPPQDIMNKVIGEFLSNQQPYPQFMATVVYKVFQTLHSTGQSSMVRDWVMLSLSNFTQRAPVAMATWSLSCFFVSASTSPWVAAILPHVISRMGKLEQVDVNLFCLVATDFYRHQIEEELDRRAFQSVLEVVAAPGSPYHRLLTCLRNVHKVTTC
Pf apPOL inh = Pf-apPOL DNA polymerase inhibition. Recombinant Pf-apPOL, molecular beacon fluorescence, 1.5 h. inhibition, % at 10 µM. 210,000 compounds, 0.25% hits
Active calls of the source: *. The list is not random: actives were taken first. Their share in the collection is about 3.6%. No stated cut-off is given here; in the data, active means inhibition above about 50%; inactive means the rest.

How did Cc1onc(-c2c(Cl)cccc2Cl)c1C(=O)Nc1nc2ccc([N+](=O)[O-])cc2s1 do in these assays?
mHTT CaM bind: 85*; Pf apPOL inh: -22

Results for COc1ccccc1C1=NN(C(=O)CN2CCC(C)CC2)C(c2cccc(F)c2)C1 (stereo not drawn) ?
mHTT CaM bind: 22; Pf apPOL inh: -7

How did COCCN1C(=O)C(=O)C(=C(O)c2ccc(S(=O)(=O)N(C)C)cc2)C1c1cccc(Cl)c1 (stereo not drawn) do in these assays?
mHTT CaM bind: 4; Pf apPOL inh: 4

How did COCC(=O)N1CCc2c(c(C(=O)NCc3ccc(Cl)cc3)nn2C)C1 do in these assays?
mHTT CaM bind: 18; Pf apPOL inh: -1

How did COc1ccccc1C(=O)N1CCN(C2=NN=C(c3ccccc3)CS2)CC1 do in these assays?
mHTT CaM bind: 79*; Pf apPOL inh: 1

How did O=C(c1nccc2ccccc12)N1CCc2nc3cc(-c4ccccc4)[nH]n3c(=O)c2C1 do in these assays?
mHTT CaM bind: 56*; Pf apPOL inh: 0

What do the screens show for `COc1ccc(-c2[nH]ncc2Oc2ccccc2)c(O)c1`?
mHTT CaM bind: 35; Pf apPOL inh: -9

What do the screens show for `O=C1C2C3C=CC(C4CC34)C2C(=O)N1c1cccc(Cl)n1` (stereo not drawn)?
mHTT CaM bind: -6; Pf apPOL inh: -9

Results for CCN(CC)c1ccc(Nc2nc(-c3ccncc3)cs2)cc1 ?
mHTT CaM bind: 85*; Pf apPOL inh: -4

How did COC(=O)c1ccc(NC(=O)C(=O)NCCc2c[nH]c3ccccc23)cc1 do in these assays?
mHTT CaM bind: 11; Pf apPOL inh: -3

How did O=C(c1ccccn1)N1CCC(n2nc(-c3ccsc3)ccc2=O)CC1 do in these assays?
mHTT CaM bind: 32; Pf apPOL inh: -6

What do the screens show for `Clc1cccc(C2Oc3ccccc3C3CC(c4ccccc4)=NN32)c1Cl` (stereo not drawn)?
mHTT CaM bind: -9

Results for COc1cccc(/C=C2\NC(=O)N(Cc3ccc(Br)cc3)C2=O)c1OC ?
mHTT CaM bind: 12; Pf apPOL inh: -4

Results for Cc1[nH]c2ccccc2c1C(C[N+](=O)[O-])c1ccc2c(c1)OCO2 (stereo not drawn) ?
mHTT CaM bind: 75*; Pf apPOL inh: 4

How did O=C1C2C(c3cccc(/C=C/c4ccccc4)c3)CC=CC2C(c2ccc(C(F)(F)F)cc2)N1Cc1ccccc1 (stereo not drawn) do in these assays?
mHTT CaM bind: -3; Pf apPOL inh: -4

What do the screens show for `O=C(N1CCC(n2cnnc2-c2ccccc2)C1)C1(c2ccccc2)CC1` (stereo not drawn)?
mHTT CaM bind: -3; Pf apPOL inh: -3

Results for CC(=O)N1CCCC2(C1)Nc1ccccc1NC2=NC1CCCC1 (stereo not drawn) ?
mHTT CaM bind: 28; Pf apPOL inh: 2

How did COC(=O)c1ccc(Cl)cc1NC(=O)N1CCN(C)c2ccccc21 do in these assays?
mHTT CaM bind: 48; Pf apPOL inh: -3

Results for CCOc1ccccc1Nc1nc(-c2ccccn2)cs1 ?
mHTT CaM bind: 37; Pf apPOL inh: -3

What do the screens show for `COc1ccc(C(C)NC(=O)c2cn3cc(C)ccc3n2)cc1` (stereo not drawn)?
mHTT CaM bind: 10; Pf apPOL inh: -6

What do the screens show for `CCOc1cccc2c1OC(c1cc(OC)c(OC)c(OC)c1)N1N=C(c3ccco3)CC21` (stereo not drawn)?
mHTT CaM bind: 47; Pf apPOL inh: -20

Results for Cc1ccc([C@H]2C[C@H](n3cc(C4CC4)nn3)[C@@H](O)CN2Cc2cccs2)cc1 ?
mHTT CaM bind: 80*; Pf apPOL inh: -3

Results for O=C1Nc2ccccc2/C1=N\N1CCN(C2c3ccccc3-c3ccccc32)CC1 ?
mHTT CaM bind: active

Results for Cc1ccc(CNC(=O)c2sc(-c3cn(C)c4ncccc34)nc2C)cc1 ?
mHTT CaM bind: -15; Pf apPOL inh: 0

What do the screens show for `O=C(NC(Nc1ccc(Br)cc1)C(=O)c1ccccc1)c1cccs1` (stereo not drawn)?
mHTT CaM bind: 63*; Pf apPOL inh: -2

What do the screens show for `O=S(=O)(c1cc(Cl)ccc1Cl)n1nnc2ccccc21`?
mHTT CaM bind: 57*; Pf apPOL inh: 0

What do the screens show for `CCCn1ncc(N2CCC(C(=O)NCc3ccccc3OC)CC2)cc1=O`?
mHTT CaM bind: -11; Pf apPOL inh: -5

Results for Cc1nc2cc(N3CCCC(C(=O)NCc4cc(F)ccc4F)C3)cnc2nc1C (stereo not drawn) ?
mHTT CaM bind: 3; Pf apPOL inh: 0

How did Nc1nc(CSc2ncccn2)nc(Nc2ccccc2)n1 do in these assays?
mHTT CaM bind: -1; Pf apPOL inh: -4

What do the screens show for `Cc1ccc(NC(=O)C2C(C=C(Cl)Cl)C2(C)C)cc1C` (stereo not drawn)?
mHTT CaM bind: -11; Pf apPOL inh: -8

Results for CSc1cccc(NC(=O)N2CCC(N3CCN(Cc4ccc(C)cc4)C3=O)CC2)c1 ?
mHTT CaM bind: 13; Pf apPOL inh: 1

How did CCOc1ccc(C(=O)N2CCC(c3cnn(-c4cccc(F)c4)c3)CC2)cc1 do in these assays?
mHTT CaM bind: -9; Pf apPOL inh: -2

How did Brc1cccc(CNc2cc3c(cc2Br)OCCO3)c1 do in these assays?
mHTT CaM bind: 78*; Pf apPOL inh: 2

What do the screens show for `CCN(CC)Cc1c(O)ccc2c1OC(=Cc1ccc(OC)cc1)C2=O`?
mHTT CaM bind: 14; Pf apPOL inh: -12

How did COc1ccc(C2=N/C(=C\c3cccc(OC)c3)C(=O)O2)cc1 do in these assays?
mHTT CaM bind: 1; Pf apPOL inh: -3

What do the screens show for `CCC1=NN(C(=O)c2ccccc2O)C(O)(c2ccc(Br)cc2)C1` (stereo not drawn)?
mHTT CaM bind: 91*; Pf apPOL inh: -2

How did CCC1CN2C=NC(N3CCN(C(=O)Cc4cccc(OC)c4)CC3)=CC2=N1 (stereo not drawn) do in these assays?
mHTT CaM bind: 9; Pf apPOL inh: -3

What do the screens show for `CC(C)CC1C(=O)N(Cc2cn(Cc3ccco3)nn2)CCS(=O)(=O)N1Cc1ccc(-c2ccncc2)cc1` (stereo not drawn)?
mHTT CaM bind: 33; Pf apPOL inh: -5

How did NNC(=O)c1c(NC(=O)c2ccccc2)sc2c1CCC2 do in these assays?
mHTT CaM bind: 64*; Pf apPOL inh: -9

How did O=C(O)CCCNc1cc(N2CCOCC2)c2noc3c2c1C(=O)c1ccccc1-3 do in these assays?
mHTT CaM bind: 52*; Pf apPOL inh: -2

What do the screens show for `O=C(Nc1ccc(F)c(Cl)c1)N1CC2CCCN2c2ccccc21` (stereo not drawn)?
mHTT CaM bind: 4; Pf apPOL inh: -3

What do the screens show for `O=S(=O)(c1ccc(F)cc1)N1CCC(c2noc(-c3cccc(F)c3)n2)CC1`?
mHTT CaM bind: -5; Pf apPOL inh: -4

Results for Cc1cc(OCC(=O)O/N=C(\N)c2ccncc2)cc(C)c1Cl ?
mHTT CaM bind: inactive; Pf apPOL inh: -5

What do the screens show for `Clc1cc(Cl)cc(Nc2nc(-c3ccccc3)cs2)c1`?
mHTT CaM bind: 96*; Pf apPOL inh: -5

Results for Cc1cccc(OCC(=O)N2CCCCC2CCN2CCOCC2)c1 (stereo not drawn) ?
mHTT CaM bind: -1; Pf apPOL inh: -6

Results for Cc1cccc(C2CC(c3ccc(Cl)cc3)Nc3nc(N)nn32)c1 (stereo not drawn) ?
mHTT CaM bind: 56*; Pf apPOL inh: -9
